# Screening data deposited in PubChem by National Center for Advancing Translational Sciences (NCATS).
# Shiga toxin inh = A qHTS for Small Molecule Inhibitors of Shiga Toxin. Vero cells, Shiga toxin protein synthesis inhibition reporter. inhibition, % at 38.7 µM. hit rate 9.2% among 290,000; in the data active = inhibition mostly above about 28%, no sharp cut-off; inactive = mostly below about 43%; note: 0% is about no effect
# Marburg entry inh = qHTS for inhibitors of binding or entry into cells for Marburg Virus; Potency, µM (highest dose often 37.8 µM), for inactives: at the top dose activity change, negative = inhibition, hits mostly inhibitors; AID 540276, 2011; Marburg virus pseudotyped entry inhibition, cell reporter; hit rate 1.8% among 300,000; calls by dose curve; tested in HEK293 cells; note: potency is the fitted concentration of half-maximal effect; % is set by controls: 0 for no effect and ±100 for the full control effect
# CHX counter = Cycloheximide Counterscreen for Small Molecule Inhibitors of Shiga Toxin | hit rate 12% among 300,000 | cell reporter, cycloheximide protein synthesis inhibition counterscreen | max response, %; in the data active = max response mostly above about 13%, no sharp cut-off; inactive = mostly below about 14%; note: read at 38.3 µM for the half of the compounds with a filed dose; 0% is about no effect
# LASV entry inh = qHTS for Inhibitors of binding or entry into cells for Lassa Virus; Lassa virus pseudotype entry inhibition, cell reporter; Potency, µM (series often up to 37.9 µM), for inactives: top-dose activity change, negative = inhibition, most hits filed as inhibitors; hit rate 1.2% among 300,000; AID 540256, 2011; calls by dose curve; tested in HEK293 cells; note: potency is the fitted concentration of half-maximal effect; % is set by controls: 0 for no effect and ±100 for the full control effect; nearly all actives have a fitted effect of over 50% in size
# Starred values were filed as active, the others as inactive; ? = inconclusive; . = no result given; + = active, no number; [ ] = remark or other dose. In the library only some 12% were active in any assay of this set; here they are far more common.
SMILES,Shiga toxin inh,Marburg entry inh,CHX counter,LASV entry inh
CCc1ccc(CNCc2cccs2)cc1,54.7*,6.3%[46.1 µM],28.9*,.
OCCC1CN(Cc2cc3c(cc2Cl)OCO3)CCN1C1CCCCC1 (centres undefined),4.3,?,-2.3,-14.3%
CN=C1S/C(=C\c2cc(C)n(-c3ccccc3F)c2C)C(=O)N1C,95.7*,?,43.7*,?
COc1ccc(-n2nc(C(=O)NCC(=O)N3CCCCCC3)c3ccccc3c2=O)cc1,41.0,-21.1%[46.1 µM],16.0*,.
CCC1(C)NC(=O)N(CC(=O)N2N=C(c3ccccc3)CC2c2ccc(OC)cc2)C1=O (centres undefined),-11.1,?,0.0,-13.4%
COc1ccc(CN(CC2CCC(C(=O)O)CC2)C(=S)Nc2cccc(C)c2)cc1 (centres undefined),12.2,8.8%[46.1 µM],2.3,.
CC(=N\NC(=O)c1ccccc1)/C(=N/O)C(=O)Nc1ccccc1,22.9,-6.8%[46.1 µM],-2.0,3.5%[46.1 µM]
COc1ccc(/C(C)=N/NC(=O)Cc2ccc(Cl)cc2)cc1,.,22.0%,-2.5,?
c1coc(C2Nc3cccc4cccc(c34)N2)c1,-5.3,.,-3.2,.
Cc1ccc(/C=N/OC(=O)c2nn(C)cc2Cl)cc1,89.1*,-1.9%[46.1 µM],55.2*,26.3%
Cc1ccc(C)c(S(=O)(=O)NCCN2CCOCC2)c1,-0.5,.,-1.2,.
COc1ccc(CCN2CC(C(=O)N(C)CC(=O)Nc3ccc(F)c(F)c3F)CC2=O)cc1OC (centres undefined),.,?,.,1.2%
CCOc1cc(/C=C/c2nc3ccccc3c(=O)[nH]2)ccc1O,50.4*,.,44.6*,.
COC(=O)c1ccc(N=NNc2ccccc2)cc1,131.3*,?,53.3*,?
C[C@@]1(c2ccco2)NC(=O)NC1=O,.,9.6%,.,.
CN(C)S(=O)(=O)c1ccc(Cl)c(NC(=O)COC(=O)CCC2CCCCC2)c1,.,23.0%,.,2.1%
CCC(C)NC(=O)c1ccc2nc(Cc3ccc(OC)cc3)oc2c1 (centres undefined),-25.3,2.8%[46.1 µM],7.3,?
O=Cc1ccccc1OCCOc1ccc([N+](=O)[O-])cc1,43.1,-24.7%,25.6*,17.6%
NS(=O)(=O)c1ccc(CCNC(=O)CNC(=O)c2ccc(Oc3ccccc3)cc2)cc1,-12.2,-17.1%[46.1 µM],-7.5,13.7%[46.1 µM]
Cc1cc(C(=O)OCC(=O)NC2CCS(=O)(=O)C2)c2ccccc2n1 (centres undefined),4.6,3.4%[46.1 µM],-5.0,?
CCOC(=O)c1oc2ccc(/C=N/O)c(Cl)c2c1C,36.8,-6.4%[46.1 µM],28.7*,8.7%
CCOC(=O)N1CCN(C(=O)CNC(=O)c2nn(-c3ccc(OC)cc3)c(=O)c3ccccc23)CC1,20.8,9.0%,17.8*,?
Cc1ccc2c(C)c(C)c(=O)n(C)c2c1,.,20.7%,.,?
COc1ccccc1N1CCN(C(=O)Cc2ccc(Cl)cc2)CC1,30.5,-0.1%,17.0*,10.2%
N#Cc1cccc(NC(=O)CC2CCCC2)c1,20.5,?,12.8,-16.9%[46.1 µM]
SMILES,Shiga toxin inh,Marburg entry inh,CHX counter,LASV entry inh
CCCCOc1ccc(C(=O)Nc2ccc(OCC(=O)N3CCOCC3)cc2)cc1,51.2*,?,25.7*,-18.6%
COc1cc(/C=C/c2onc(C)c2[N+](=O)[O-])cc(OC)c1OC,.,?,.,10.0%
Cc1cc(CNC(=O)CCc2nnc(CCCc3ccccc3)o2)nn1C,33.4*,13.1%,37.2*,0.5%
Cc1ccc(NC(=S)NC(=O)C2CC2)c(C)c1,63.7*,?,33.6*,12.3%[46.1 µM]
COc1ccc(C(=O)CSc2nnc(-c3cc(C)cc(C)c3)o2)cc1,3.3,-17.1%,-4.4,-22.5%
O=C(COC(=O)c1ccccc1)Nc1ccccc1Br,64.7*,6.7%[46.1 µM],39.6*,-4.2%
Cc1ccc(CCNC(=O)NC(C)(C)C)cc1,68.7*,6.4%,29.9*,?
Cc1ccc(C(=O)Oc2oc(-c3ccco3)nc2C=Nc2ccc(Cl)cc2)cc1,98.6*,?,35.8*,?
C/C(=N\NC(=O)c1cc2ccccc2cc1O)c1cc2ccccc2o1,13.6,?,9.2,-44.6%
O=[N+]([O-])c1cccc(-c2cc3cccc[n+]3cc2-c2cccc([N+](=O)[O-])c2)c1,-7.6,16.4%,-2.9,23.7%
